Screening data from PubChem.
KCNH2 3.1 block: qHTS for Inhibitors of KCHN2 3.1: Mutant qHTS. Potassium voltage-gated channel subfamily H member 2, brain isoform KCNH2 3.1 (human). U2OS KCNH2 3.1, thallium flux FluxOr; hits give low values. activity change, % (tested at about 1.8 µM). actives 0.95% (n = 340,000);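 active = maximum activity change below -70%; inconclusive = maximum activity change from -70% to -50%; inactive = maximum activity change above -50%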;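 note: thallium influx rate constant from kinetic fluorescence after stimulation buffer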
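Thallium flux read-out: FluxOr dye with Red40 quencher in HBSS/HEPES, 45 min at RT. Rate constants from kinetic reads were normalized to positive and negative DMSO controls. Cells: U2OS virally expressing the 3.1 isoform.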
Tb PFK inh: qHTS Assay to Find Inhibitors of T. brucei phosphofructokinase. T. brucei PFK, ADP-Glo luminescence. Potency, µM (doses to about 57.5 µM), hits mostly inhibitors. actives 0.17% (n = 330,000); active = well fitted inhibition curve with a large enough effect; inconclusive = small, poorly fitted or top-dose-only effect, or effect the other way; note: nearly all actives have a fitted effect of over 60% in size
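PFK 1.25 nM, F6P 0.5 mM, ATP 0.1 mM, 0.1 M TEA pH 8.0, 5 mM MgCl2, 0.01% Tween20, 0.1% BSA; 45 min RT. ADP-Glo readout. qHTS titration up to 57 uM; curves fitted, compounds curve-classed.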
KCNH2 WT inh: qHTS for Inhibitors of KCHN2 3.1: Wildtype qHTS | U2OS, BacMam KCNH2, thallium flux FluxOr; hits give low values | AID 720551, 2013 | activity change, % at 1.84 µM | Voltage-gated inwardly rectifying potassium channel KCNH2 (Homo sapiens), Q12809 | actives 0.37% (n = 340,000);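 active = maximum activity change below -70%; inconclusive = maximum activity change between -70% and -50%; inactive = maximum activity change above -50%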
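U2OS cells transduced with wild-type KCNH2 virus are loaded with FluxOr dye for 45 min, and thallium flux is measured in kinetic reads before and after stimulation buffer. Rate constants are normalized to DMSO controls.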
TSG101-PTAP inh: qHTS Assay for Iinhibitors of HIV-1 Budding by Blocking the Interaction of PTAP/TSG101 | Fluorescence polarization, FITC-PTAP peptide / Tsg101 binding | 340,000 tested, under 10 active | Potency, µM (top dose mostly 115 µM), hits mostly inhibitors | Tumor susceptibility gene 101 protein (Homo sapiens), Q99816 | AID 493005, 2010; active = well fitted inhibition curve with a large enough effect in the main read-out, with a control signal flat, not every such curve was filed as active; inconclusive = small, poorly fitted or top-dose-only effect, or effect the other way, or a change in a side signal; inactive = no such curve, though single readings can be large or run the other way
Target sequence (Q99816 whole entry, looked up): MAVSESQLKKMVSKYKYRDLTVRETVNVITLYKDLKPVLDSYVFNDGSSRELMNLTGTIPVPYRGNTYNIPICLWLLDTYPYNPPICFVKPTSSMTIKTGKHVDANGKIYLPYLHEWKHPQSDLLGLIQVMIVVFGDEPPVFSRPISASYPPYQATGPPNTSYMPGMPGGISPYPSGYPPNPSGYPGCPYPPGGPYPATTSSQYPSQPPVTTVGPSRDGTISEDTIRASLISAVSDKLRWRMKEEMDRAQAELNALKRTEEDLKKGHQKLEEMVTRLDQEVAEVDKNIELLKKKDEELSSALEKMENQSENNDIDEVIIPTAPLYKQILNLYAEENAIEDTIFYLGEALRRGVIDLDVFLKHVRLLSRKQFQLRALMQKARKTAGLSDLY
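Tsg101 binding domain (10 uM final) was mixed with compound and a FITC-labeled PTAP peptide (50 nM final) in HEPES pH 7.5 buffer with NaCl, Tween 20, EDTA and TCEP; fluorescence polarization was read after 20 min at r.t.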
Hits are given with their value; i = inactive; ? = inconclusive; nt = no result given; [ ] = another dose, or the depositor's remark. An excerpt weighted towards active compounds, which were near 1.2% of everything screened.

SMILES	KCNH2 3.1 block	Tb PFK inh	KCNH2 WT inh	TSG101-PTAP inh
C/C=C(\C)C(=O)NCCN1C2=NC[C@H](Cc3ccccc3)N2C[C@@H]1Cc1ccc(OC)cc1	-83	nt	i	i
CCOc1ccc(CN2CCN(c3ncnc4scc(-c5ccccc5)c34)CC2)cc1	-116	i	-141	i
COc1ccc(S(=O)(=O)N2CCN(CC(=O)Nc3ccccc3OC)CC2)cc1	i	i	i	i
O=C(NCCCn1ccnc1)/C(=C/c1ccc(F)cc1)NC(=O)c1ccccc1	-116	i	i	i
CCCc1nnc(NC(=O)CCC(=O)N2CCN(c3ccccc3)CC2)s1	i	i	i	i
COc1ccc(NC(=O)CCN2CCN(C/C=C/c3ccccc3)CC2)cc1	-105	i	i	i
Cc1csc(=O)n1CCC(=O)OCc1nnc(-c2ccccc2Cl)o1	i	i	-85.5	i
COc1ccc(C(=O)C2CCCN(C(=O)c3csc(SC)n3)C2)cc1F (stereo not drawn)	i	nt	i	nt
CC(C)(C)c1ccc(NC(=O)Nc2ccc(OCC(=O)N3CCOCC3)cc2)cc1	i	i	i	i
COc1ccccc1C(=O)CSc1ccccn1	i	i	i	i
Fc1ccc2c(c1)Sc1ccc(Cl)cc1CC2N1CCN(CCC2OCCO2)CC1 (stereo not drawn)	-95.3	nt	i	i
CCn1c(N)[n+](CC(=O)Nc2ccc(SC(F)F)cc2)c2ccccc21	-92	i	i	i
CCC(=O)N1CCN(c2ccc(NC(=S)NC(=O)c3ccc(OC)c([N+](=O)[O-])c3)cc2)CC1	-91.1	i	i	i
COc1ccccc1NS(=O)(=O)c1cccc(NC(=O)CCNC(=O)c2ccccc2OC)c1	i	i	i	i
COc1ccccc1C(=O)Nc1ccc(C(=O)/C=C/c2cccs2)cc1	-83	i	i	i
Cc1cc(Cn2nc(C(=O)NCc3cccc(C(F)(F)F)c3)cc2-c2ccccc2)on1	-83	i	i	i
COc1ccc(CN2CCC(Oc3cc(C(=O)NC4CC4)ccc3OC)CC2)c(O)c1	-94	i	-109	i
COc1ccc(NC(=O)c2ccc(-c3ccccc3)cc2)cc1NS(=O)(=O)c1ccc(F)cc1	-77	i	i	i
O=C(CN1C(=O)NC(c2ccccc2)(c2ccccc2)C1=O)N1CCN(c2ccccc2F)CC1	-198	i	i	i
Cc1cc(NCCCn2ccnc2)n2ncc(-c3ccc(Cl)cc3)c2n1	-73	i	i	i
CCOc1ccc(OCc2ccc(C(=O)N/N=C(\C)c3ccccn3)cc2)cc1	i	i	-72.2	i
COc1cccc(CNC(=O)CSc2nnc3c(n2)[nH]c2ccc(C)cc23)c1	i	i	i	i
COc1ccc(C(=O)NCc2ccncc2)cc1S(=O)(=O)NCc1ccc(Cl)cc1	i	i	i	i
CC(C(=O)Nc1ccc([N+](=O)[O-])cc1)N1CCN(C/C=C/c2ccccc2)CC1 (stereo not drawn)	i	i	-194	i
COc1ccc(CN2CCN(c3ncnc4scc(-c5ccc(F)cc5)c34)CC2)cc1	-97	i	?	i
SMILES	KCNH2 3.1 block	Tb PFK inh	KCNH2 WT inh	TSG101-PTAP inh
C=CCOc1ccc(C2NC(=O)c3ccccc3O2)cc1OC (stereo not drawn)	i	nt	-75	nt
Cc1c(C(=O)NCc2ccc3c(c2)OCO3)cccc1[N+](=O)[O-]	i	i	i	i
CCOC(=O)C1(Cc2ccccc2)CCCN(CCCn2cccn2)C1 (stereo not drawn)	i	i	i	i
COc1cccc(C(=O)Oc2cc3c4c(c2)C(C)=CC(C)(C)N4C(=O)C3=O)c1	i	i	i	i
COc1cccc(NC(=O)C(c2ccccc2)N2CCN(CC(=O)N3CCOCC3)CC2)c1 (stereo not drawn)	i	i	i	i
CCC1CCCCN1CCCNC(=O)Cn1ncn2nc(-c3ccc(OC)cc3)cc2c1=O (stereo not drawn)	i	i	i	i
CCOC(=O)C1(Cc2cccc(OC)c2)CCN(Cc2ccc(OC)c(O)c2)CC1	-77	i	i	i
CCc1cc2c(CN3CCN(Cc4ccccc4)CC3)cc(=O)oc2cc1O	i	i	i	i
CCC(C)Sc1cc(-c2nc3ccccn3c2NC2CCCCC2)ccc1OC (stereo not drawn)	-149	?	i	i
CCC(=O)N(C)/C=C1\Sc2ccccc2C1=O	i	i	-102	i
CCOc1ccc(C(=O)Nc2ccccc2N2CCN(C(=O)c3ccccc3)CC2)cc1[N+](=O)[O-]	-104	i	-92	i
CCCC[C@]12Cc3cc(C#N)ccc3C(O1)c1c(c3cc(F)ccc3oc1=O)O2	nt	i[11.5 µM]	nt	nt
CCCNC(=O)c1ccccc1NC(=O)COc1cccc2c1OC(C)(C)C2	i	i	i	i
O=C(NCc1ccncc1)C1CCCN(S(=O)(=O)c2cc(Cl)ccc2Cl)C1 (stereo not drawn)	i	i	i	i
Cc1cccc(-c2ccc3ncnc(NCc4cc(C)cs4)c3c2)c1	nt	i	nt	nt
Nc1cc(Cl)ccc1C(=O)OCC(=O)N1CCOCC1	i	i	i	i
CC1(C)CC(=O)C2=C(C1)O[C@@]1(CCCCN3C(=O)c4ccccc4C3=O)Cc3ccccc3C2O1	nt	i[11.5 µM]	nt	nt
CC(=O)c1ccc(N2CCN(C(=O)c3n[nH]c4ccccc34)CC2)cc1	i	i	i	i
Cc1ccc(NS(=O)(=O)c2ccc(NC(=O)CSc3ccc(Cl)cc3)cc2)c(C)c1	i	i	i	i
CCn1c(/C(C#N)=N/O)nc2ccccc21	-80.7	i	-115.2	i
CCOC(=O)C1(CCOc2ccccc2)CCN(Cc2ccc(O)c(OCC)c2)CC1	-102	i	-118	i
COc1ccc(CN2CCN(Cc3cc(=O)oc4cc(C)ccc34)CC2)c(OC)c1OC	-100.0	i	?	i
CC(=O)OCC1OC(OC2C[C@]3(C)C(CC(O)C4C([C@](C)(CCC=C(C)C)OC5OC(CO)C(O)C(O)C5O)CC[C@]43C)[C@@]3(C)CCC(O)C(C)(C)C23)C(O[C@@H]2OC(C)C(O)C(O)C2O)C(O)C1O (stereo partly drawn)	i	i	i	i
CN(C)S(=O)(=O)Nc1ccccc1F	-80.0	i	i	i
O=C(Nc1nc2n(n1)C(c1ccc(Cl)cc1)CC(c1ccc(Cl)cc1)N2)c1ccco1 (stereo not drawn)	i	i	i	i
O=C(Nc1ccccc1N1CCN(C(=O)c2ccccc2)CC1)c1cc(Br)ccc1Cl	-92	i	?	i
O=C(C[n+]1cccc(O)c1)NCc1ccc(Cl)cc1	i	i	i	i
